According to PubChem BioAssay AID1468 (National Center for Advancing Translational Sciences (NCATS), 2008):
Hit rate of the full screen: of about 280,000 compounds, about 1,100 (0.39%) were called active. Not shown: some 7% with an inconclusive outcome. Shown is part of a subset that was picked to be rich in actives. Unmarked numbers belong to inactive results. Calls follow the shape of the dose curve; as a rule, active = well fitted inhibition curve with a large enough effect; inconclusive = small, poorly fitted or top-dose-only effect, or effect the other way; inactive = flat fitted curve, though single readings scatter.

These compounds were tested against Microtubule-associated protein tau (Homo sapiens) (UniProt P10636) (assay: qHTS for Inhibitors of Tau Fibril Formation, Fluorescence Polarization). Conditions: K18 P301L tau heparin fibrillization, Alexa594 FP, 6 h; series mostly up to 57.7 µM; activity, negative = inhibition: at the top concentration.
Sequence of Microtubule-associated protein tau (Homo sapiens) (P10636 561-689 P618L limits assumed): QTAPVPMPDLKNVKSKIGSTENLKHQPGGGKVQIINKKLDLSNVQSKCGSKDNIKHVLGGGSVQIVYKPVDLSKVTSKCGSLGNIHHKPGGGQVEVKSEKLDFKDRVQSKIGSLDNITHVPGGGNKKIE
Text: NIH Molecular Libraries Probe Production Network [MLPCN]
NIH Chemical Genomics Center [NCGC]
Assay Provider: Carlo Ballatore, University of Pennsylvania
The microtubule-associated protein tau is an abundant protein in the axons of neurons that stabilizes microtubules. With its ability to modulate microtubule dynamics, tau contributes directly or indirectly, to key structural and regulatory cellular functions. Particularly important is the influence tau exerts on axonal transport, which allows signaling molecules, trophic factors and other essential cellular constituents to travel along the axons. Under pathological conditions, tau becomes sequestered into insoluble aggregates called neurofibrillary tangles. This phenomenon is believed to have pathological consequences by promoting axonal transport deficits that ultimately lead to synaptic dysfunction and neuronal loss. To identify inhibitors of tau aggregation, a heparin-induced tau fibril formation assay was used that employed a recombinantly expressed fragment of tau, K18 (Q242-E372), bearing a P301L mutation (Gustke et al. 1994; Hong et al. 1998).
Gustke, N., B. Trinczek, et al. (1994). "Domains of tau protein and interactions with microtubules." Biochemistry 33(32): 9511-22.
Hong, M., V. Zhukareva, et al. (1998).
Li, W. and V. M. Lee (2006). "Characterization of two VQIXXK motifs for tau fibrillization in vitro." Biochemistry 45(51): 15692-701.
von Bergen, M., S. Barghorn, et al. (2001). "Mutations of tau protein in frontotemporal dementia promote aggregation of paired helical filaments by enhancing local beta-structure." J Biol Chem 276(51): 48165-74.
NCGC Assay Protocol Summary:
For screening, 2 uL/well human K18 P301L (15 uM unlabeled and 0.24 uM Alexa 594-labeled tau final concentrations) in reagent buffer (100 mM sodium acetate pH 7) was dispensed into black solid 1536-well plates (Grenier) using a solenoid-based dispenser. Following transfer of 23 nL compound or DMSO vehicle by a pin tool, 2 uL/well heparin (20 uM final concentration) in reagent buffer was added and the plate centrifuged 15 s at 1000 RPM. Plates were incubated 6 hr at 37 C and then 1 uL/well ThT (30 uM final concentration) was added. After a 1 hr ambient incubation, the plates were read by an Envision (Perkin Elmer) to monitor Alexa 594 FP (555 nm excitation and 632 nm emission).
Keywords: NIH Roadmap, MLPCN, MLI, MLSMR, NCGC, qHTS, tau, tauopathies, Alzheimer's disease, fibril, neurodegeneration, aggregation
% is scaled to controls: 0 for no effect and ±100 for the full control effect; potency is read from the fitted curve at half-maximal effect.
Also: nearly all actives have a fitted effect of over 55% in size.

Compound	Potency	activity, negative = inhibition [%]
c1ccc2c(Nc3ccncc3)nc(-c3ccc4c(c3)OCO4)nc2c1	10 µM (active)	–
Cc1ccc(S(=O)(=O)c2ccc(Oc3ccccc3)cc2)cc1	–	-4.08
Cc1ccc(C)c(S(=O)(=O)c2nnn3c2nc(N2CCOCC2)c2sccc23)c1	–	-0.999
Cc1cc(C)c(NC(=O)Cn2c(SCC(=O)NCc3ccccc3)nc3ccccc32)c(C)c1	–	2.13
Cc1ccc(N(C)C(=O)C2CCN(S(=O)(=O)c3ccc4c(c3)CCCN4C(=O)C3CCC3)CC2)cc1	–	3.78
COCC(=O)Nc1nnc(COc2ccccc2)s1	–	8.93
COc1ccc(C)cc1NC(=O)COCc1cc(-c2cccs2)on1	–	-3.41
O=C(COC(=O)CCCSc1nc2ccccc2[nH]1)Nc1ccc(Oc2ccccc2)cc1	15.8 µM (active)	–
CCN(CC)c1ccc(/C=N/Nc2nc(C)cc(C)n2)c(O)c1	–	3.84
Cc1cccc(Nc2cc(C)nc(-n3nc(C)cc3C)n2)c1	–	6.4
COc1ccc(OC)c(NC(=O)Cn2c(=O)n(Cc3ccccc3)c(=O)c3ccccc32)c1	–	-13
Cc1ccc(-c2nnc(SCC(=O)NCc3ccccc3)nc2-c2ccc(C)cc2)cc1	–	-2.83
COc1ccc2c(c1OC)C(=O)OC2c1c(O)nc(SC)n(-c2ccccc2)c1=O (stereo unspecified)	–	-8.67
COc1ccc(C2CC(c3ccccc3)=NN2C(=O)CSc2nccc(=O)[nH]2)cc1 (stereo unspecified)	–	3.39
O=C(CSc1nc(-c2cccc(F)c2)[nH]c1-c1ccccc1)Nc1ccc2c(c1)OCO2	–	-13.5
Cc1ccc2cccc(NC(=O)c3ccc(OC(C)C)cc3)c2n1	–	-0.836
CCN(CC)c1ccc2c(Nc3ccccc3)c(C=O)c(=O)oc2c1	–	2.78
COc1ccc(OC)c2sc(N3CCN(C(=O)C4COc5ccccc5O4)CC3)nc12 (stereo unspecified)	–	-6.25
COc1ccc(OC)c(CNC(=O)Cn2nc(C)c3c(C)n(-c4ccccc4)nc3c2=O)c1	–	-0.531
CCOC(=O)c1ccc(NC2=CC(c3ccc(OCC)cc3)N(c3ccc(C(=O)OCC)cc3)C2=O)cc1 (stereo unspecified)	–	-12.9
CC(C)c1ccc2oc(-c3cc(NC(=O)c4cccs4)ccc3Cl)nc2c1	12.6 µM (active)	–
CSc1ccc(S(=O)(=O)NC2CCCCC2)cc1	–	-22.1

Compound	Potency	activity, negative = inhibition [%]
COc1ccc(OC)c(-c2noc(N3CCN(c4cc(Cl)ccc4C)CC3)n2)c1	–	5.31
O=C1C(c2ccccn2)=[N+]([O-])c2ccccc21	7.94 µM (active)	–
CCOc1ccc(-c2nonc2NC(=O)c2oc3ccc(CC)cc3c2C)cc1	–	-19.5
CCCC(=O)Nc1cc(C(=O)NCc2ccc(OC)cc2)ccc1S(=O)(=O)c1ccc(Cl)cc1	–	-4.05
Cc1ccc(C(=O)N2c3ncnn3C3(CCCCC3)[C@@H]3CCCC[C@@H]32)cc1	–	-0.63
Cc1ccc(NC(=O)Nc2sc3nc4n(c(=O)c3c2C)CCC(C)CC4)c(Cl)c1 (stereo unspecified)	–	17.2
Cc1cc(C)c2oc(C(=O)Nc3c(C(=O)Nc4ccccc4)oc4ccccc34)cc(=O)c2c1	–	-9.93
COc1ccc(NC(=O)CSc2nc3ccccc3[nH]2)cc1	–	-11
O=C(CCCn1c(=O)c2cccn2c2cccnc21)NCc1ccc(F)cc1	–	-10.2
Cc1c(C(=O)N2CCCC2)oc2c1-c1nn(CC(=O)NCc3ccc(OC(C)C)cc3)cc1CC2	–	9.67
O=c1c(O)c(Br)ccc2c(Br)c(O)c(O)c(O)c12	10 µM (active)	–
CCN1C(=O)c2ccccc2S(=O)c2ccc(C(=O)NCc3ccc(F)cc3)cc21 (stereo unspecified)	–	-1.93
CSc1nc(-c2ccccc2)nc(C(Cl)Cl)n1	–	-5.56
CC(NC(=O)c1cc(Sc2ccc(F)cc2F)nc2ccccc12)c1ccccc1 (stereo unspecified)	–	2.21
COc1ccc(-c2cn3nc(N4CCCC(C(=O)NCCCOC(C)C)C4)sc3n2)cc1 (stereo unspecified)	–	12.2
Fc1ccc(C(Nc2ccc(Cl)c(C(F)(F)F)c2)c2nnc(-c3ccccc3)o2)cc1 (stereo unspecified)	–	-9.8
O=C(OCc1cc(=O)n2nc(C3CC3)sc2n1)c1ccccc1Cl	–	2.73
Fc1ccc(Nc2nc(SCc3ccccc3Cl)nc3ccccc23)cc1	6.31 µM (active)	–
CC1CCC(NS(=O)(=O)c2ccc3c(c2)n(C)c(=O)c(=O)n3C)CC1 (stereo unspecified)	–	-2.24
CSc1nc(Nc2ccc(F)cc2)cc(-c2ccccc2)n1	15.8 µM (active)	–
CCOc1ccccc1NC(=O)Cn1c(=O)n(Cc2ccco2)c(=O)c2sc3ccccc3c21	–	-2.71
Fc1ccc(CSc2nc(NCc3ccccc3)c3ccccc3n2)cc1	–	0.594

Compound	Potency	activity, negative = inhibition [%]
COc1cc(/C=N/NC(=O)c2ccccc2)ccc1OS(=O)(=O)c1ccccc1	35.5 µM (active)	–
O=C(Nc1ccc(Br)cc1)c1ccc(Br)c(S(=O)(=O)NCc2ccccc2)c1	12.6 µM (active)	–
O=C(Cn1ncc2c3ccccc3n(Cc3ccccc3)c2c1=O)NC1CCCCCC1	–	-3.1
O=C(CSc1nc(Nc2ccc(F)c(F)c2)c2ccccc2n1)c1ccc(Cl)cc1	–	-2.77
Clc1ccc(CSc2nncn3c2cc2occc23)cc1	–	-6.93
CC(=O)c1cccc(Nc2ccc3cc(S(=O)(=O)N4CCC(C)CC4)ccc3n2)c1	12.6 µM (active)	–
CCc1nnc(NC(=O)CCCSc2nc3ccccc3[nH]2)s1	–	-0.721
Cc1ccc(-c2nc3ccccc3[nH]c2=O)cc1	–	-0.895
Oc1c(C=Nc2cccc3nsnc23)ccc2ccccc12	3.98 µM (active)	–
Brc1ccc(CSc2ccc(-c3ccco3)nn2)cc1	–	-0.453
Cc1ccnc(SCC(N)=O)n1	–	-0.201
COc1ccc2c(c1OC)C(=O)OC2Nc1nc(-c2ccccc2)cs1 (stereo unspecified)	31.6 µM (active)	–
CC(C)S(=O)(=O)c1csc(NC(=O)Nc2ccc(Cl)cc2)c1Cl	31.6 µM (active)	–
COc1ccc(N2C(=O)CSC23C(=O)N(Cc2cccc(F)c2)c2ccccc23)cc1Cl (stereo unspecified)	–	-10.2
Cc1ccc(OCCn2c(CNc3ccccc3C)nc3ccccc32)cc1	–	-8.29
Cc1ccnc(-n2sc3ccccc3c2=O)n1	25.1 µM (active)	–
CCOC(=O)C1CCCN(C(=O)c2ccc(-n3ccc4ccccc43)s2)C1 (stereo unspecified)	–	17.1
Cc1c(C(=O)NCc2ccccc2Br)oc2ccc3c(c12)C(=O)CC(C)(C)O3	–	-3.31
CC1=C/C(=N\OS(=O)(=O)c2ccccc2)C=CC1=O	12.6 µM (active)	–
O=[N+]([O-])c1ccc(N=Cc2c(O)ccc3ccccc23)cc1	–	-5.84
CCC(C)NC(=O)C1c2ccccc2Oc2ccccc21 (stereo unspecified)	–	2.28
Brc1ccc2c(c1)NC(c1cccnc1)=NC(c1ccccc1)=N2	–	6.59
